Records with an inconclusive call do not appear. Unmarked numbers belong to inactive results. Calls of active or inactive are those of the source. Calls come from the whole dose curve; as a rule, active = well fitted curve in the direction sought with a large enough effect; inconclusive = small, poorly fitted or top-dose-only effect, or another doubt; inactive = no such curve, though single readings can be large; an effect the other way counts as inactive or inconclusive.

Assay [1] is described as follows: qHTS of pediatric cancer cell lines to identify multiple opportunities for drug repurposing: Primary screen for BT-12 cells (AID 1347101). Note: nearly all actives have a fitted effect of over 25% in size. Note: potency is the fitted concentration of half-maximal effect. The method, boiled down:
(§1)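 Cells (500-1,000/well) rested 5 h, then received compounds for 48 h; metabolically active cells were measured by CellTiter-Glo luminescence. Final concentrations spanned up to 46 µM (MIPE, 11-point) or 0.59 nM-46 µM (NPC, 8-point) in primary screens, 11-point in follow-ups.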
(qHTS replaces the single test concentration by a dilution series.)

A short description of assay [2]: qHTS of pediatric cancer cell lines to identify multiple opportunities for drug repurposing: Primary screen for OHS-50 cells (AID 1347103). Note: nearly all actives have a fitted effect of over 40% in size. Note: potency is the fitted concentration of half-maximal effect. An outline of the steps: as §1
The nature of assay [3]: qHTS of pediatric cancer cell lines to identify multiple opportunities for drug repurposing: Primary screen for RD cells (AID 1347104). Note: nearly all actives have a fitted effect of over 55% in size. Note: potency is the fitted concentration of half-maximal effect. An outline of the steps: (§2)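 Quantitative HTS format: each compound titrated (MIPE 11 points from 0.78 nM, NPC 8 points from 0.59 nM) onto cells plated 5 hours earlier. After 48 h at 37 degrees C, CellTiter-Glo luminescence was recorded.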

The nature of assay [4]: qHTS of pediatric cancer cell lines to identify multiple opportunities for drug repurposing: Primary screen for MG 63 (6-TG R) cells (AID 1347105). Note: nearly all actives have a fitted effect of over 50% in size. Note: potency is the fitted concentration of half-maximal effect. The method, boiled down: as §2
Assay [5] can be described thus: qHTS of pediatric cancer cell lines to identify multiple opportunities for drug repurposing: Primary screen for control Hh wild type fibroblast cells (AID 1347106). Note: nearly all actives have a fitted effect of over 55% in size. Note: potency is the fitted concentration of half-maximal effect. The method, boiled down:
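Viability after 48 h compound treatment at 37C, 500-1,000 cells/well, read as ATP luminescence with CellTiter-Glo. Primary screens used 11-point (MIPE, 0.78 nM-46 µM) or 8-point (NPC, 0.59 nM-46 µM) final concentrations; follow-up screens used 11-point dilutions.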

Assay [6] can be described thus: qHTS of pediatric cancer cell lines to identify multiple opportunities for drug repurposing: Primary screen for Rh30 cells (AID 1347107). Note: nearly all actives have a fitted effect of over 75% in size. Note: potency is the fitted concentration of half-maximal effect. The method, boiled down:
as §1

Assay [7] in a line: qHTS of pediatric cancer cell lines to identify multiple opportunities for drug repurposing: Primary screen for Rh41 cells (AID 1347108). Note: nearly all actives have a fitted effect of over 70% in size. Note: potency is the fitted concentration of half-maximal effect. An outline of the steps:
as §2

Assay [8] can be described thus: qHTS of pediatric cancer cell lines to identify multiple opportunities for drug repurposing: Confirmatory screen for NB1643 cells (AID 1347109). Note: potency is the fitted concentration of half-maximal effect; nearly all actives have a fitted effect of over 45% in size. The method, boiled down:
as §1

Assay [9] can be described thus: qHTS of pediatric cancer cell lines to identify multiple opportunities for drug repurposing: Confirmatory screen for A673 cells (AID 1347110).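 Note: potency is the fitted concentration of half-maximal effect; cells exposed to compound for 48 h before the viability read; nearly all actives have a fitted effect of over 65% in size.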 To be noted: A673 Ewing sarcoma cell viability. An outline of the steps:
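A673 cells at 500-1,000 cells/well were dosed 5 h after plating, in dilution series up to 46 uM final; primary runs used 8 or 11 points and confirmatory runs used 11 points. Viability was read by CellTiter-Glo luminescence after 48 h, against DMSO and 2.3 uM bortezomib controls.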

The nature of assay [10]: qHTS of pediatric cancer cell lines to identify multiple opportunities for drug repurposing: Confirmatory screen for SK-N-MC cells (AID 1347111).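 Note: potency is the fitted concentration of half-maximal effect; cells exposed to compound for 48 h before the readout; nearly all actives have a fitted effect of over 70% in size.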 To be noted: SK-N-MC cell viability. The method, boiled down: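 Seed 500-1,000 cells/well; rest 5 h at 37 degrees C. Pin-transfer compounds, 11-point titration. Incubate 48 h. Add CellTiter-Glo, 15 min RT, read luminescence.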

A short description of assay [11]: qHTS of pediatric cancer cell lines to identify multiple opportunities for drug repurposing: Confirmatory screen for LAN-5 cells (AID 1347113). Note: potency is the fitted concentration of half-maximal effect; nearly all actives have a fitted effect of over 65% in size. The method, boiled down: as §1
Assay [12] is described as follows: qHTS of pediatric cancer cell lines to identify multiple opportunities for drug repurposing: Confirmatory screen for DAOY cells (AID 1347114). Note: potency is the fitted concentration of half-maximal effect; nearly all actives have a fitted effect of over 65% in size. The method, boiled down: (§3)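 Viability measured as metabolically active cells via CellTiter-Glo luminescence following 48 hours of compound exposure, 11-point dilutions in confirmatory testing. 500-1,000 cells/well plated 5 hours before dosing; controls were DMSO and 2.3 µM bortezomib.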

A short description of assay [13]: qHTS of pediatric cancer cell lines to identify multiple opportunities for drug repurposing: Confirmatory screen for BT-37 cells (AID 1347117). Note: potency is the fitted concentration of half-maximal effect; nearly all actives have a fitted effect of over 55% in size. To be noted: BT-37 pediatric cancer cells, viability. The method, boiled down:
as §1

Assay [14] in a line: qHTS of pediatric cancer cell lines to identify multiple opportunities for drug repurposing: Confirmatory screen for TC32 cells (AID 1347118).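 Note: potency is the fitted concentration of half-maximal effect; cells exposed to compound for 48 h before the read; nearly all actives have a fitted effect of over 65% in size.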 To be noted: TC32 Ewing sarcoma cells viability qHTS. The method, boiled down: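 Luminescent CellTiter-Glo read-out of metabolically active TC32 cells after 48 h compound exposure. Primary: MIPE 11-point, 0.78 nM–46 µM; NPC 8-point, 0.59 nM–46 µM. Confirmatory: 11-point dilutions.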

Assay [15] in a line: qHTS of pediatric cancer cell lines to identify multiple opportunities for drug repurposing: Confirmatory screen for MG 63 (6-TG R) cells (AID 1347119). Note: potency is the fitted concentration of half-maximal effect; nearly all actives have a fitted effect of over 55% in size. The method, boiled down:
as §1

The nature of assay [16]: qHTS of pediatric cancer cell lines to identify multiple opportunities for drug repurposing: Confirmatory screen for BT-12 cells (AID 1347112). The method, boiled down:
as §1

Assay [17] can be described thus: qHTS of pediatric cancer cell lines to identify multiple opportunities for drug repurposing: Confirmatory screen for NB-EBc1 cells (AID 1347115).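 Note: potency is the fitted concentration of half-maximal effect; cells exposed to compound for 48 h before the viability read; nearly all actives have a fitted effect of over 45% in size.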 The method, boiled down: as §1
Assay [18] in a line: qHTS of pediatric cancer cell lines to identify multiple opportunities for drug repurposing: Confirmatory screen for SJ-GBM2 cells (AID 1347116). Note: potency is the fitted concentration of half-maximal effect; nearly all actives have a fitted effect of over 60% in size. An outline of the steps:
as §3

A short description of assay [19]: qHTS of pediatric cancer cell lines to identify multiple opportunities for drug repurposing: Confirmatory screen for control Hh wild type fibroblast cells (AID 1347121). Note: potency is the fitted concentration of half-maximal effect; nearly all actives have a fitted effect of over 70% in size. An outline of the steps: as §1
A short description of assay [20]: qHTS of pediatric cancer cell lines to identify multiple opportunities for drug repurposing: Primary screen for Rh18 cells (AID 1347102). Note: nearly all actives have a fitted effect of over 65% in size. An outline of the steps: as §1

In the case of `CCCCCCCCCCCCOCCO`, the Potency entry in [1], in [2], in assay [3], in assay [4], in [5] and in assay [6] was “inactive” in each case. Moreover, in assay [7], the Potency result was “inactive”.

As to `Cc1c(N)c(=O)n(-c2ccccc2)n1C`, the Potency entry in assay [1], in assay [2], in [3], in assay [4], in [5] and in assay [6] was “inactive” throughout. Further, the Potency result in [7] was “inactive”.

Take `NCCO`: the Potency result in [1], in assay [2], in assay [3], in [4], in assay [5] and in assay [6] was “inactive” in each case. Besides, the Potency entry in assay [7] was “inactive”.

As for `O=Cc1ccc(O)c(O)c1O`, the Potency result in [1], in assay [2], in assay [4], in assay [5], in assay [6] and in assay [7] was “inactive” in each case.

Regarding `Cc1ccc2c(n1)Oc1ccc(C(C)C(=O)OCC(=O)N(C)C)cc1C2` (centres undefined), the Potency entry in assay [1], in assay [3], in assay [4], in [5], in assay [6] and in [7] was “inactive” in each case.

As to `O=C(Nc1ccc(C(=O)O)c(O)c1)c1ccccc1`, the Potency entry in assay [1], in [3], in assay [4], in assay [5], in assay [6] and in assay [7] was “inactive” in each case.

In the case of `CC1(C)S[C@@H]2[C@H](NC(=O)[C@H](N)c3ccccc3)C(=O)N2[C@H]1C(=O)O`, the Potency result in [1], in assay [2], in assay [3], in assay [4], in [5] and in [6] was “inactive” throughout. In addition, the Potency result in [7] is “inactive”.

On to `C[N+]1(C)[C@@H]2CC(OC(=O)[C@H](CO)c3ccccc3)C[C@H]1[C@@H]1O[C@@H]12` (some centres undefined), for which the Potency entry in [1], in [2], in assay [3], in [4], in assay [5] and in [6] was “inactive” in each case. Also, the Potency entry in assay [7] is “inactive”.

Consider `C/C(=N\O)c1ccc(OCC(=O)N2CCCCC2)cc1`, for which the Potency result in assay [1], in assay [2], in [3], in assay [4], in assay [5] and in assay [6] was “inactive” each time. The Potency entry in [7] is “inactive”.

Consider `O=C(O)/C=C\C(=O)O`, for which the Potency result in assay [1], in [2], in assay [3], in assay [4], in assay [5] and in assay [6] was “inactive” in each case. In addition, the Potency entry in [7] is “inactive”.

As to `NC(=O)C(c1ccccc1)(c1ccccc1)[C@@H]1CCN(CCc2ccc3c(c2)CCO3)C1`, the Potency result in [1], in [3], in assay [4], in assay [5], in [6] and in assay [7] was “inactive” in each case.

Regarding `Cc1ccc(O)c(-n2nc3ccccc3n2)c1`, the Potency entry in assay [1], in assay [2], in assay [3], in assay [4], in [5] and in assay [6] was “inactive” each time. Moreover, the Potency result in [7] was “inactive”.

For the molecule `CCC1C(=O)OCC1Cc1cncn1C` (centres undefined), the Potency entry in assay [1], in assay [2], in [3], in assay [4], in assay [5] and in assay [6] was “inactive” in each case. Further, the Potency entry in assay [7] is “inactive”.

On to `CN(C)CCn1nnnc1SCC1=C(C(=O)O)N2C(=O)[C@@H](NC(=O)Cc3csc(N)n3)[C@H]2SC1`, for which the Potency result in assay [1], in assay [3], in assay [4], in [5], in assay [6] and in assay [7] was “inactive” each time.

Turning to `N=C1N=C(N)c2cc3ccccc3cc21`, the Potency in assay [1] was 25.2 µM (active); in assay [2] it was 17.8 µM (active); in assay [3], 34.4 µM (active); in assay [4], 24.3 µM (active); in [7] it was 30.6 µM (active); in assay [8] it was 33.9 µM (active). Also, the Potency in [9] is 38 µM (active); in assay [10], 17 µM (active); in assay [11], 38 µM (active); in assay [12], 42.7 µM (active); in [13], 38 µM (active); in [14], 17 µM (active). For the same molecule, the Potency in [15] is 19.1 µM (active).

As for `CNC(=O)c1c(I)c(NC(=O)CCCCC(=O)Nc2c(I)c(C(=O)O)c(I)c(C(=O)NC)c2I)c(I)c(C(=O)O)c1I`, the Potency entry in [1], in [3], in assay [4], in [5], in assay [6] and in [7] was “inactive” throughout.

Consider `COc1ccnc2c1CCCCC2S(=O)c1nc2ccccc2[nH]1` (centres undefined), for which the Potency result in assay [1], in [3], in [4], in [5], in [6] and in [7] was “inactive” each time.

Turning to `COC(=O)C1=C(C)NC(C)=C(C(=O)OCC(C)=O)C1c1ccccc1[N+](=O)[O-]` (centres undefined), the Potency entry in assay [6] and in assay [7] was “inactive” in each case.

On to `CN(C)c1ccc(C(=C2C=CC(=[N+](C)C)C=C2)c2ccccc2)cc1`, for which the Potency is 0.174 µM (active) in assay [1]; 0.0596 µM (active) in [3]; 0.106 µM (active) in assay [4]; 23.7 µM (active) in assay [5]; 0.473 µM (active) in assay [6]; 0.0944 µM (active) in assay [7]. Moreover, the Potency was 0.657 µM (active) in [8]; 0.293 µM (active) in assay [9]; 0.369 µM (active) in [10]; 1.85 µM (active) in assay [16]; 0.737 µM (active) in assay [11]; 0.657 µM (active) in assay [12]. Besides, the Potency is 0.827 µM (active) in [17]; 1.31 µM (active) in assay [18]; 0.657 µM (active) in assay [13]; 0.261 µM (active) in assay [14]; 0.208 µM (active) in assay [15]; 0.737 µM (active) in [19].

As for `COc1ccc(-c2cc(=S)ss2)cc1`, the Potency entry in [3], in assay [4], in assay [5], in assay [6] and in assay [7] was “inactive” in each case.

For the molecule `C#CC1(O)CC[C@H]2[C@@H]3CCC4=CCCC[C@@H]4[C@H]3CC[C@@]21C` (some centres undefined), the Potency result in assay [20], in assay [3], in assay [5], in assay [6] and in assay [7] was “inactive” in each case. In assay [4], the Potency was 21.1 µM (active).

Source of the values: PubChem BioAssay (NCATS).
